Composite z-score and z-score data for five compounds are collected here from PubChem BioAssay.

Active and inactive are the calls of the source.

For assay [1], the system named is PRMT1 (protein arginine N-methyltransferase 1). Nature of the assay: PRMT1 binders on small-molecule microarrays, primary screen, biochemical, small-molecule microarray, 635 nm fluorescence (AID 1088).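 Further: binding of Prmt1 protein to compounds spotted on small-molecule microarray slides.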 The settings on record: small-molecule microarray binding, higher = more signal.
A short description of assay [2]: yeast growth modulation, basal conditions, primary screen, YJM789 clinical isolate, OD600, 24 h (AID 1089).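 Further: growth of clinical yeast isolate S. cerevisiae YJM 789 seeded 1000 cells per well; test concentration not given here.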 Particulars: S. cerevisiae YJM789 growth, higher = more signal, called active from +8 up or from −8 down.
A short description of assay [3]: fission yeast growth modulation, primary screen, strain 972, OD600, 24 h, no modulator (AID 1090).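 Further: basal condition with compound alone and no growth modifier present; test concentration not given here.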 The settings on record: S. pombe 972 growth, higher = more signal, called active from +8 up or from −8 down.
Assay [4] is described as follows: S. cerevisiae growth modulation with rapamycin, primary screen, strain BY4716, OD600, 96 h (AID 1091). Further: test concentration not given here. The settings on record: higher = more signal, called active from +8 up or from −8 down.
Assay [5] deals with Torsin-1A-interacting protein 2 (Homo sapiens) (UniProt Q8NFQ8). Kind of assay: LULL1 binders on small-molecule microarray, primary screen, cell lysate, human LULL1 lysate, 635/667 nm fluorescence (AID 1092).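 Further: probe is lysate of COS7 cells overexpressing human LULL1; score merges per-feature 667 nm fluorescence with signal-to-noise.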 The settings on record: hLULL1 lysate binding, 635 nm fluorescence, higher = more signal.
A short description of assay [6]: E. coli growth modulation, two-sided OD650, primary screen, E. coli filamentation project, strain DRC41, 24 h (AID 1093).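 Further: MC1000 strain lacking acrAB efflux and sulA so SOS filamentation is blocked; test concentration not given here.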 Particulars: OD650, 24 h, higher = more signal, called active from +8 up or from −8 down.
A short description of assay [7]: small-molecule microarray binders of probe aLefty2, primary screen, biochemical, biotinylated probe, 635/667 nm fluorescence (AID 1094).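 Further: score merges spot fluorescence near 667 nm with spot signal-to-noise ratio.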 The settings on record: higher = more signal.
Assay [8] has as its system Noggin (protein binding on small-molecule microarray). Nature of the assay: Noggin binders on small-molecule microarray, primary screen, biochemical, 635/667 nm fluorescence (AID 1095).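 Further: score merges 667 nm feature fluorescence with signal to noise over triplicate slides.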 Particulars: 635 nm fluorescence, higher = more signal.
The target in assay [9] is Neurogenic locus notch homolog protein 3 (Homo sapiens) (UniProt Q9UM47). Kind of assay: NOTCH3 binders on small-molecule microarray, primary screen, biochemical, 635/667 nm fluorescence (AID 1096). Particulars: NOTCH3 binding, 635 nm fluorescence, higher = more signal.
Assay [10] in a line: small-molecule microarray binders of probe aEGFR, primary screen, biochemical, biotinylated probe, 635/667 nm fluorescence (AID 1097).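 Further: probe is a biotinylated anti-EGFR antibody binding compounds printed on slides; score combines fluorescence near 667 nm and signal to noise of each spot.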 Particulars: higher = more signal.
For assay [11], the system named is Plasmodium falciparum Sir2 (PF13_0152, Sir2A). Kind of assay: pfSir2 binders on small-molecule microarrays, primary screen, biochemical, small-molecule microarray, 635 nm fluorescence (AID 1098).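 Further: score merges spot fluorescence intensity with its signal-to-noise ratio.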 The settings on record: small-molecule microarray binding, fluorescence 635 nm; higher = more signal.
Assay [12] is described as follows: small-molecule microarray binders of probe aDKK1, primary screen, biochemical, biotinylated probe, 635/667 nm fluorescence (AID 1099).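 Further: score merges 667nm spot fluorescence with signal to noise across triplicate slides; reference of the scale not given here.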 The settings on record: higher = more signal.
Assay [13] in a line: small-molecule microarray binders of probe aCHRDL2, primary screen, biochemical, biotinylated probe, 635/667 nm fluorescence (AID 1100). The settings on record: higher = more signal.
The nature of assay [14]: splicing luciferase reporter signal modulators, primary screen, spliceosome inhibition project, cell-based, HEK293, splice +/- reporter (AID 1101).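 Further: HEK293 cells carrying a splicing-competent luciferase reporter gene; test concentration not given here.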 Particulars: luminescence, 24 h, higher = more signal, called active from +8 up or from −8 down.
Assay [15] concerns the target Fibroblast growth factor 10 (Homo sapiens) (UniProt O15520). Kind of assay: FGF10 binders on small-molecule microarrays, primary screen, biochemical, small-molecule microarray, 635 nm fluorescence (AID 1102). Particulars: FGF10 binding, fluorescence 635 nm, higher = more signal.
Assay [16] deals with glycogen synthase kinase-3 (GSK3A per assay name; protocol says GSK3B). Kind of assay: GSK3 binders on small-molecule microarrays, primary screen, biochemical, small-molecule microarray, 635 nm fluorescence, GSK3A (AID 1103). Further: the record names both GSK3A and GSK3B. The settings on record: small-molecule microarray binding, fluorescence 635 nm; higher = more signal.
Assay [17] addresses Epidermal growth factor receptor (Homo sapiens) (UniProt P00533). Nature of the assay: EGFR binders on small-molecule microarrays, primary screen, biochemical, small-molecule microarray, 635 nm fluorescence (AID 1104).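 Further: score merges 667 nm emission intensity with spot signal to noise over triplicate slides.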 Particulars: EGFR binding, higher = more signal.
In assay [18] the target is Follistatin-related protein 3 (Homo sapiens) (UniProt O95633). Nature of the assay: FSTL3 binders on small-molecule microarrays, primary screen, biochemical, small-molecule microarray, 635 nm fluorescence (AID 1105).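 Further: score merges emission near 667 nm and signal to noise per printed spot across three slides.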 Particulars: FSTL3 binding, higher = more signal.
Assay [19] has as its target Dickkopf-related protein 1 (Homo sapiens) (UniProt O94907). Kind of assay: DKK1 binders on small-molecule microarrays, primary screen, biochemical, small-molecule microarray, 635 nm fluorescence scan (AID 1106).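 Further: score merges emission near 667 nm with signal to noise over three replicate slides.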 The settings on record: DKK1 binding, higher = more signal.
Assay [20] has as its system Inhibin beta A chain (activin A). Nature of the assay: INHBA (activin A) binders on microarrays, primary screen, biochemical, small-molecule microarray, 635 nm fluorescence scan (AID 1107).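 Further: mouse activin A protein probed at 4.33 µg/mL on printed slides; score merges bound-protein fluorescence near 667 nm with spot signal-to-noise.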 The settings on record: small-molecule microarray binding, higher = more signal.

Neurogenic locus notch homolog protein 3 (Homo sapiens), sequence (Q9UM47 whole entry, looked up): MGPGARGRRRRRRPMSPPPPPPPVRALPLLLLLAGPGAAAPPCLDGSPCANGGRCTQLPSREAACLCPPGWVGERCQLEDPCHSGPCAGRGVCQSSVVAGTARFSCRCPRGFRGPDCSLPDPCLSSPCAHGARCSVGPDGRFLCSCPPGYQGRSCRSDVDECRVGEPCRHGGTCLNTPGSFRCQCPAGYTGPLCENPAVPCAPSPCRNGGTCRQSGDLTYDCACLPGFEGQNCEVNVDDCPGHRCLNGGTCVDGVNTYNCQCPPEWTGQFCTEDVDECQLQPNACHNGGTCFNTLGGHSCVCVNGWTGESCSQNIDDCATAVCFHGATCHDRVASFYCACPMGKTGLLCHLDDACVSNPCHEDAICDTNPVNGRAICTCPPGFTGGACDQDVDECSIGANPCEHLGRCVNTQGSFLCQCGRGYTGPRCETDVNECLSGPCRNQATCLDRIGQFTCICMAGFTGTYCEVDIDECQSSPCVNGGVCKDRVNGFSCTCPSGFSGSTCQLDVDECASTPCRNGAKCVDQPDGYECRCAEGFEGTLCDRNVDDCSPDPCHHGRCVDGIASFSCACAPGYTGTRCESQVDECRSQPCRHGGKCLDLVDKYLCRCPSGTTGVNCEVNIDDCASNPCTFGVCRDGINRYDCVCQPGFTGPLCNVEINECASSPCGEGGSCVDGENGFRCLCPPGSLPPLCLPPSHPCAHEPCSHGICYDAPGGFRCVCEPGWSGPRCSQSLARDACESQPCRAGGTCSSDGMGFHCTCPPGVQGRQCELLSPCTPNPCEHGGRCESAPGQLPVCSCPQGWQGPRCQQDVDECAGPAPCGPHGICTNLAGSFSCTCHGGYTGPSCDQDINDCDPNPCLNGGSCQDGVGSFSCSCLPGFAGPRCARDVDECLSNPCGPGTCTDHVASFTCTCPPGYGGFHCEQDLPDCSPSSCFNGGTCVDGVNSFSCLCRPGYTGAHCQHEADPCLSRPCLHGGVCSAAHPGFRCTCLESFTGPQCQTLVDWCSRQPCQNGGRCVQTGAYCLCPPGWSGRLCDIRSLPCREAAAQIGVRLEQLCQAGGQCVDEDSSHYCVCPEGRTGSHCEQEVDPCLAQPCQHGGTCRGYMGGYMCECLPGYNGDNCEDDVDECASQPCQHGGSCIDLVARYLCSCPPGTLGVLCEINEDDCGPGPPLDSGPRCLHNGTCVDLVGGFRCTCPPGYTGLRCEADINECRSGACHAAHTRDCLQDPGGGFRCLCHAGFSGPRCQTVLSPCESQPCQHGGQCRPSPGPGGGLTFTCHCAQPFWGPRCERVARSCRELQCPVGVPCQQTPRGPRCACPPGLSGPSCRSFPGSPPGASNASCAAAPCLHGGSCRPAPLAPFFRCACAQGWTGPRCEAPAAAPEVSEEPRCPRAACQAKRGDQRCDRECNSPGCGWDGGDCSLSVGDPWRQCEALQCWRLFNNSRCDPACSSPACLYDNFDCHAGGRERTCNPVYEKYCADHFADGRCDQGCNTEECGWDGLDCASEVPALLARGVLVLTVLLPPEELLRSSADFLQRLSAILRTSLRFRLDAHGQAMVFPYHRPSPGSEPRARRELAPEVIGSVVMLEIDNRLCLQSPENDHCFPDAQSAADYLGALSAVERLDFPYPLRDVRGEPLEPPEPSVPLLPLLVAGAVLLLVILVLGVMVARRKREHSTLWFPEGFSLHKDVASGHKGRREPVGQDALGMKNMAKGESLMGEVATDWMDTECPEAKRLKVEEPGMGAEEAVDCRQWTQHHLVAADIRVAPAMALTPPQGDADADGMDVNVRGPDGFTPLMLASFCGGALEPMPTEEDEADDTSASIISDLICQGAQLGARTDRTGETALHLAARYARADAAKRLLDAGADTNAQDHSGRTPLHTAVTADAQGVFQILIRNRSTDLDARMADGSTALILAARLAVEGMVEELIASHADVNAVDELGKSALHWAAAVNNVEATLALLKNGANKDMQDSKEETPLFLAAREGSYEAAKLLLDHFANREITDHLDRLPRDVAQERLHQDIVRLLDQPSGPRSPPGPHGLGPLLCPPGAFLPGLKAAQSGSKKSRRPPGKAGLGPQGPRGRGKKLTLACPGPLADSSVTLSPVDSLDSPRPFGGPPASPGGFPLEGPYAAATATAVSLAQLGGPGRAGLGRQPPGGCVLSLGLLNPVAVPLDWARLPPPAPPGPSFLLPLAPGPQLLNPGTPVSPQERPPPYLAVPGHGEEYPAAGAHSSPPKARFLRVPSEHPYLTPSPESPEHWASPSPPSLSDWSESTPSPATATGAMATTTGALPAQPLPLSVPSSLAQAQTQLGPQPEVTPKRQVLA
Follistatin-related protein 3 (Homo sapiens), sequence (O95633 whole entry, looked up): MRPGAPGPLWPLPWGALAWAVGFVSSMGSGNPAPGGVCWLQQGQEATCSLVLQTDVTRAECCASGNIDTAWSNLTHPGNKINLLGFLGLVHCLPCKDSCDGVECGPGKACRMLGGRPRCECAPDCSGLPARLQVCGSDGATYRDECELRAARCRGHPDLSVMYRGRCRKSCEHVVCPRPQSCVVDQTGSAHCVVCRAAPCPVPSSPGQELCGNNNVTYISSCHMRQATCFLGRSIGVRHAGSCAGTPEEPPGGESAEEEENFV
Fibroblast growth factor 10 (Homo sapiens), sequence (O15520 whole entry, looked up): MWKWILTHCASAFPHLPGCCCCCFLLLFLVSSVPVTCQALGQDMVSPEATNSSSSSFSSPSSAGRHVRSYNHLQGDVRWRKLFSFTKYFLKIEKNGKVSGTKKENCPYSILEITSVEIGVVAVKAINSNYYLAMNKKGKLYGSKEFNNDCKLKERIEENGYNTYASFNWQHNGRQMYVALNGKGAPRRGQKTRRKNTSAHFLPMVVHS
Epidermal growth factor receptor (Homo sapiens), sequence (P00533 whole entry, looked up): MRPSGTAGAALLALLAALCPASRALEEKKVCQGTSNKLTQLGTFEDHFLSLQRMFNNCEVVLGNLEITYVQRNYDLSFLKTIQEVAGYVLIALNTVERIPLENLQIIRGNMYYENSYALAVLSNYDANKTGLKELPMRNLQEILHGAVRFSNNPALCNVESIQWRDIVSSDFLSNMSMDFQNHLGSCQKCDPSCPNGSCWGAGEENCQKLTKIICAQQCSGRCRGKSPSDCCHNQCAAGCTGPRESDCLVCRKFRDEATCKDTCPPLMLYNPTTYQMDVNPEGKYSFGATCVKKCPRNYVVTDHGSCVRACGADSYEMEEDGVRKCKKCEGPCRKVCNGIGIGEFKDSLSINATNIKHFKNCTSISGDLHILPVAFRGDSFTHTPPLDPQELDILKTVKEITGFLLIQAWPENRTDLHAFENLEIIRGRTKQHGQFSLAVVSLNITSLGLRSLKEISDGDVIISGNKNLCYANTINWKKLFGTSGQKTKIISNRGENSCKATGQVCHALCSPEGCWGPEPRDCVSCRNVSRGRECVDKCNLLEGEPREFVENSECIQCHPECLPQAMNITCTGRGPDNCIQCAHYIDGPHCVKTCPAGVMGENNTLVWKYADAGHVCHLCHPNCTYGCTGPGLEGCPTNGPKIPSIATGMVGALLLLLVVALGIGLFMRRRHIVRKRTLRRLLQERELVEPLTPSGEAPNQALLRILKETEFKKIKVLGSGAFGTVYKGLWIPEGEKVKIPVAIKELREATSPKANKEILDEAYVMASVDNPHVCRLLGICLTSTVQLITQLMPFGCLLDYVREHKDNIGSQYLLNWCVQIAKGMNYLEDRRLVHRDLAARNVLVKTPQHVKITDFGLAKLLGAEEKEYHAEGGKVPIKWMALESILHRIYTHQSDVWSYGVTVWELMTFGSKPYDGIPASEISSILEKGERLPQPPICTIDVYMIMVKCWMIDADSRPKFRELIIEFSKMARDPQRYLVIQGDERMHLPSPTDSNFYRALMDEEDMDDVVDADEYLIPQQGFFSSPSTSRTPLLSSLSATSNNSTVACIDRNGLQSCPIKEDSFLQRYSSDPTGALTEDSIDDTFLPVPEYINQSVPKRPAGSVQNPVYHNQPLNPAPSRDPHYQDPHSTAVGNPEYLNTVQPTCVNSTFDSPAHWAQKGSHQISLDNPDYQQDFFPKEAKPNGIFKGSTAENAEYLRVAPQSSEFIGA
Dickkopf-related protein 1 (Homo sapiens), sequence (O94907 whole entry, looked up): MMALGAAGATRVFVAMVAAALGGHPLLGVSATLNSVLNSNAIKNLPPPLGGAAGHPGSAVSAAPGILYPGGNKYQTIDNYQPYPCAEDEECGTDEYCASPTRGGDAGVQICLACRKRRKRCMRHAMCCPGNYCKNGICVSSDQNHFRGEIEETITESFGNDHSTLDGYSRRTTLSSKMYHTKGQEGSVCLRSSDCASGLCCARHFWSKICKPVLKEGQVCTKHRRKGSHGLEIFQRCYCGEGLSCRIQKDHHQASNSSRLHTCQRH
Torsin-1A-interacting protein 2 (Homo sapiens), sequence (Q8NFQ8 whole entry, looked up): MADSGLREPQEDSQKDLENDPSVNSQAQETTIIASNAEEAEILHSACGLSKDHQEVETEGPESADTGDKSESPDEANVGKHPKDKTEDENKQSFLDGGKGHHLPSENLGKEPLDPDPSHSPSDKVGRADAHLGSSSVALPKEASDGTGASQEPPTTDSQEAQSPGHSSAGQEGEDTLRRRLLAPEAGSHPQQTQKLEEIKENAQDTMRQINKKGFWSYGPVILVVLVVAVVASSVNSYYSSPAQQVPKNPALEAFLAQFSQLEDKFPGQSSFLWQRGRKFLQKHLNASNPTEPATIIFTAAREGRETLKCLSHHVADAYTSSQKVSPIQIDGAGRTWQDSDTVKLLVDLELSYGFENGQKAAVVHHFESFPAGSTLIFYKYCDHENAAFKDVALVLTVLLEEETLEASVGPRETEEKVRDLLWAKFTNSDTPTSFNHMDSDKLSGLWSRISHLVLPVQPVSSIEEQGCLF

`C=CC[C@@]1(C(=O)NCC(O)CO)N=C(c2ccc(OCCCO)cc2)O[C@@H]1c1ccccc1CN=[N+]=[N-]` (stereo not given in full): the composite z-score was 1.18 in [1]; 3.84 in assay [5]; -0.147 in assay [7]; -0.265 in [8]; -0.216 in [9]; -0.152 in assay [10]. In addition, the composite z-score in assay [11] was 1.52; in [12], -0.0775; in assay [13], 1.08; in assay [15], 0.0349; in assay [16] it was -1.33; in [17], -0.83. Besides, the figures for the composite z-score in assay [18], in assay [19] and in assay [20] were -0.884, -1.45 and 0.242, respectively. In addition, the z-score in [2] was -0.785 (inactive); in assay [3], -1.42 (inactive); in assay [4], -1.04 (inactive); in [6], 1.52 (inactive); in [14], -0.155 (inactive).

Turning to `CCCNC(=O)[C@@H]1c2ccccc2C(=O)N(C2CCCCC2)[C@H]1c1ccc(CO)cc1`, the composite z-score in assay [1] turned out to be 1.53; in assay [5], 3.01; in assay [7], 0.0511; in [8], 0.771; in assay [9] it was 1.1; in assay [10] it was 0.0634. Also, the composite z-score in assay [11] amounted to 0.941; in assay [12] it was 0.331; in assay [13], 0.533; in [15], 0.965; in [16] it was 1.3; in assay [17], 0.432. Also, the values for the composite z-score in assay [18], in [19] and in [20] were 0.958, 0.315 and 0.397, respectively. Besides, the z-score was -0.104 (inactive) in assay [2]; 1.15 (inactive) in assay [3]; 1.29 (inactive) in [4]; -0.358 (inactive) in assay [6]; -0.618 (inactive) in assay [14].

In the case of `CO[C@]12C=C(Br)[C@@H](C[C@@H]1c1ccccc1)[C@@]1(CO1)C2=O`, the composite z-score in [1] is -0.167; in assay [5] it was -0.132; in [7], -0.2; in [8], 0.706; in assay [9], 0.243; in [10], -0.14. For the same compound, the composite z-score was 0.165 in assay [11]; -0.301 in [12]; -0.708 in assay [13]; 0.342 in assay [15]; 0.497 in assay [16]; 0.496 in assay [17]. Also, the figures for the composite z-score in assay [18], in [19] and in assay [20] were 0.615, 0.791 and 0.737, respectively. The z-score in assay [2] was -0.0474 (inactive); in assay [3], -4.38 (inactive); in assay [4], -0.208 (inactive); in [6] it was 2.43 (inactive); in assay [14] it was -0.0249 (inactive).

On to `C[C@H]1NC(=O)[C@@H](C)NC(=O)[C@@]23C(=O)N[C@@H](Cc4ccccc4)C2[C@H](C)[C@@]2(C)O[C@H]2C3/C=C/C/C=C\CNC1=O` (stereo not given in full), for which the composite z-score in assay [1] is -0.0842; in assay [5], -0.968; in assay [7], -0.142; in assay [8], -0.142; in assay [9] it was -0.129; in assay [10], -0.131. Moreover, the composite z-score in [11] is 1.66; in [12], -0.581; in [13], -0.781; in assay [15] it was 0.14; in [16], 0.0002; in [17], 0.0021. Besides, the results for the composite z-score in [18], in assay [19] and in assay [20] were 0.171, 0.422 and 1.28, respectively. Also, the z-score was 1 (inactive) in assay [2]; -0.696 (inactive) in assay [3]; 0.581 (inactive) in assay [4]; 2.41 (inactive) in [6]; -0.697 (inactive) in assay [14].

Consider `CCN1C(C)=C(C(=O)OC)[C@@H](c2ccccc2)N2C(=O)[C@@]3(C(=O)OC)O[C@@]12[C@@H]1C(=O)N(c2ccccc2)C(=O)[C@@H]13`, for which the composite z-score was 1.22 in assay [1]; 1.2 in assay [5]; -0.19 in assay [7]; 1.21 in assay [8]; 0.983 in assay [9]; -0.087 in assay [10]. Besides, the composite z-score in assay [11] is 0.286; in assay [12], 0.0355; in [13] it was -0.253; in [15], 1; in assay [16], 0.85; in assay [17] it was 0.472. Also, the results for the composite z-score in assay [18], in assay [19] and in assay [20] were 1.24, 0.4 and -0.545, respectively. Moreover, the z-score in assay [2] was -0.806 (inactive); in [3], -1.23 (inactive); in assay [4], -0.325 (inactive); in [6], -0.0256 (inactive); in [14] it was -1.66 (inactive).
